MCF10A rerep: A quantitative high throughput screen for small molecules that induce DNA re-replication in MCF 10a normal breast cells; 2.9% of 350,000 active; Potency, µM (doses to about 46.1 µM), for inactives: at the top dose activity, positive = re-replication, actives largely listed as activators; MCF 10A DNA re-replication, Hoechst nuclear intensity, 48 h; further: potency means the concentration at half of the fitted maximal effect; % of control where 0% means no effect; nearly all actives have a fitted effect of over 50% in size
KCNH2 3.1 block: qHTS for Inhibitors of KCHN2 3.1: Mutant qHTS. activity change, % (tested at about 1.8 µM). U2OS KCNH2 3.1, thallium flux FluxOr; active compounds read low. 0.95% of 340,000 active. Potassium voltage-gated channel subfamily H member 2, brain isoform KCNH2 3.1 (human);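 active means maximum activity change below -70%; inconclusive means maximum activity change from -70% to -50%; inactive means maximum activity change above -50%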;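 further: thallium influx rate constant from kinetic fluorescence after stimulation buffer; on the % scale 0 is the no-effect control and ±100 the full control effect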
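Measured as rate of thallium-driven FluxOr signal in transduced U2OS cells carrying the 3.1 channel, read kinetically for 2 min upon stimulation; values are rate constants scaled to DMSO control wells.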
KB-V1 MDR tox: qHTS assay for MDR1-selective chemotherapeutics: Primary screen using the drug-selected MDR subline cells KB-V1; KB-V1 MDR cells viability, CellTiter-Glo, 72 h; Potency, µM (series often up to 46.1 µM), most hits filed as cytotoxic; 3.4% of 400,000 active; AID 1347076, 2019; further: potency means the concentration at half of the fitted maximal effect; on the % scale 0 is the no-effect control and ±100 the full control effect; nearly all actives have a fitted effect of over 60% in size
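Cells of the MDR subline KB-V1 are plated, dosed with compound at multiple concentrations, and incubated 72 h at 37 degrees C; CellTiter-Glo is then added and luminescence read after 10 min.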
SW480 rereplic: A quantitative high throughput screen for small molecules that induce DNA re-replication in SW480 colon adenocarcinoma cells | SW480 DNA re-replication, Hoechst DNA content imaging, 48 h | Potency, µM (series often up to 46.1 µM), without a hit: top-dose re-replication activation, usual class: activators | 1.8% of 340,000 active | AID 624297, 2012; further: potency means the concentration at half of the fitted maximal effect; % of control where 0% means no effect; nearly all actives have a fitted effect of over 55% in size
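Hoechst fluorescence of nuclei (405 nm excitation, 500-530 nm emission) measured by plate-scanning imager after 48 hr compound exposure at 37 C; re-replication scored as increased number of nuclei with elevated intensity.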
KB-3-1 tox: qHTS assay for MDR1-selective chemotherapeutics: Primary screen using the parental adenocarcinoma cell KB-3-1; KB-3-1 viability, CellTiter-Glo ATP luminescence, 72 h; Potency, µM (top dose mostly 46.1 µM), hits mostly cytotoxic; 1.4% of 400,000 active; further: potency means the concentration at half of the fitted maximal effect; on the % scale 0 is the no-effect control and ±100 the full control effect; nearly all actives have a fitted effect of over 60% in size
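Using CellTiter-Glo luminescence, growth of non-resistant KB-3-1 adenocarcinoma cells is assessed 72 h after pin-tool compound addition at 37 °C. Normalized responses across the concentration series yield fitted curves.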
KCNH2 WT inh: qHTS for Inhibitors of KCHN2 3.1: Wildtype qHTS; AID 720551, 2013; U2OS, BacMam KCNH2, thallium flux FluxOr; active compounds read low; 0.37% of 340,000 active; activity change, % at 1.84 µM;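 active means maximum activity change below -70%; inconclusive means maximum activity change between -70% and -50%; inactive means maximum activity change above -50%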; further: on the % scale 0 is the no-effect control and ±100 the full control effect
Target sequence (Q12809 whole entry, looked up): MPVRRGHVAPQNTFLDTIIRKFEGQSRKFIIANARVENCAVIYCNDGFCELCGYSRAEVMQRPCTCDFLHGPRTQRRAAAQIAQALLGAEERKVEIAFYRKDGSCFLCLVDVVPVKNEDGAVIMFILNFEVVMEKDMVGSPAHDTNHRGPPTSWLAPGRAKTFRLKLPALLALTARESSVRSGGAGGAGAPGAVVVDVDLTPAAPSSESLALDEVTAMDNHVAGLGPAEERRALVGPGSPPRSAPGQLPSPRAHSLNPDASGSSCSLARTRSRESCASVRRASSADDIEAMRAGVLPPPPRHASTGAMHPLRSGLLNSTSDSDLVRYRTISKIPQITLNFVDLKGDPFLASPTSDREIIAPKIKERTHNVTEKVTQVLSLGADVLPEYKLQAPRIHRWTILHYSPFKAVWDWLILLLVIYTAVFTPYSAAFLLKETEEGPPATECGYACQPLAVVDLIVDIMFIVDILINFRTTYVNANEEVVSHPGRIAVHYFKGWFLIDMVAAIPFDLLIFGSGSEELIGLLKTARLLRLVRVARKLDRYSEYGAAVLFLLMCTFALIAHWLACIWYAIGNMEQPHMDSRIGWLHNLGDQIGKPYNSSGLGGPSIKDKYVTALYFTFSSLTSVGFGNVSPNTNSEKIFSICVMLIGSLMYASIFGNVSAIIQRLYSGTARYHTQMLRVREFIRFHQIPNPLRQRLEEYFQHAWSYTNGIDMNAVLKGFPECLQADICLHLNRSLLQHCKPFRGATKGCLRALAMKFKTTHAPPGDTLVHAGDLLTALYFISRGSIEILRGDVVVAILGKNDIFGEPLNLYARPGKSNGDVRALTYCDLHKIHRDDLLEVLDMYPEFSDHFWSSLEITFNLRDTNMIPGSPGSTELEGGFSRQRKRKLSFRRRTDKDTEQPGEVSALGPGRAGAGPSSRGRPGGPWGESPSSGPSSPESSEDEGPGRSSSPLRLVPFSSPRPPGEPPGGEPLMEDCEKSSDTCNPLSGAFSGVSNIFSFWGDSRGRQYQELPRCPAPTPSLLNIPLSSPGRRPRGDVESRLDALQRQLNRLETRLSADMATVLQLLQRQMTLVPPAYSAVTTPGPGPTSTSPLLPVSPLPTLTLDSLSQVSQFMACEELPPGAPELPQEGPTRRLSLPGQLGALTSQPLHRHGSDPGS
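U2OS cells transduced with wild-type KCNH2 virus are loaded with FluxOr dye for 45 min, and thallium flux is measured in kinetic reads before and after stimulation buffer. Rate constants are normalized to DMSO controls.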
* hit, by the source's call; i = inactive; u = inconclusive; x = no result given; [ ] = remark or other dose. Hits are enriched below; roughly 7.6% of the tested compounds scored in any of these assays. Unless noted, the call rests on the fitted dose curve; in most records, active means well fitted curve in the direction sought with a large enough effect; inconclusive means small, poorly fitted or top-dose-only effect, or another doubt; inactive means no such curve, though single readings can be large; an effect the other way counts as inactive or inconclusive.

SMILES	MCF10A rerep	KCNH2 3.1 block	KB-V1 MDR tox	SW480 rereplic	KB-3-1 tox	KCNH2 WT inh
COc1ccc(C(C(=O)NC(C)(C)C)N(CC2CCCO2)C(=O)CCC(=O)Nc2cc(C)on2)cc1 (configuration not stated)	-7%	-8	i	-1%	i	0
CC1(C)Cc2nc3oc4c(=O)n(CC(=O)Nc5ccccc5)cnc4c3cc2CO1	-1%	x	i	-5%	u	5
OCCN1CCN(c2nc(-c3ccccc3)c3cc(Br)ccc3n2)CC1	18µM*	-71*	i	21µM*	i	-30
O=c1cc2c(n[nH]1)-c1ccccc1CC2	-2%	-7	u	-13%	1.3µM*	0
CC(=O)c1cccc(-c2ccnc3c2CC(C(=O)NCc2cccs2)O3)c1 (configuration not stated)	x	x	2.3µM*	x	1µM*	x
CCC(=O)NC(c1ccccc1Cl)c1c(O)ccc2ccccc12 (configuration not stated)	2%	3	u	x	u	6
CCCCn1c(SCC(=O)NCc2ccco2)nc2c(sc3ccccc32)c1=O	-1%	-9	u	-3%	i	6
CS(=O)(=O)c1ccc(NCC2CCCO2)c([N+](=O)[O-])c1 (configuration not stated)	18%	4	i	-6%	u	0
c1ccc(Nc2nc(N3CCCCC3)nc(N3CCNCC3)n2)cc1	-2%	11	21µM*	-3%	i	2
CCOCCCN(C)C1CCN(C(=O)c2oc3ccccc3c2NC(=O)Cc2ccc([N+](=O)[O-])cc2)CC1	5%	-100*	i	-2%	i	-102*
O=C(N/N=C/c1ccccc1O)C1CC(=O)N(c2ccc(Cl)cc2)C1 (configuration not stated)	u	-1	i	5.8µM*	u	13
Cc1ccccc1N1C(=O)c2cccc3c(N(C)CCO)ccc(c23)C1=O	-4%	7	18µM*	u	i	-2
Cc1cccc(-n2c(C)nc3cc(C(=O)NCCC4=CCCCC4)ccc32)c1	x	x	i	x	i	x
COC(CNC(=O)C1CCN(C(=O)c2cc3oc(C)cc3n2Cc2c(F)cccc2Cl)CC1)OC	0%	-4	8.2µM*	-37%	u	-4
C=CCOc1cccc(C(=O)N(C)C2CCCN(Cc3ccccc3F)C2)c1 (configuration not stated)	19%	-19	i	15%	u	0
COc1ccc(C2=CC(=O)C[C@H](c3ccc(OC)cc3)C2)cc1	u	-16	i	-4%	i	-3
O=C(NC1CCCC1)c1cccc(Cn2cc([N+](=O)[O-])cn2)c1	2%	-3	i	9%	i	-20
CCCCS(=O)(=O)Nc1ccc2c(c1)ncn2C1CCCCC1	23µM*	-2	u	3%	i	-8
CCOC(=O)C1=C(C)NC(=O)NC1c1ccc(N2CCC(c3ccccc3)=N2)cc1 (configuration not stated)	u	-13	i	23µM*	i	-9
COc1ccc(NC(=O)c2cc(-c3ccco3)on2)c(OC)c1	u	16	i	6%	i	-1
Cc1ccc(NC(=S)N(CCCN2CCCC2)Cc2cccn2Cc2ccc(Cl)cc2)cc1Cl	u	u	i	u	i	13
CC(C)(C)C(=O)Nc1nc(-c2ccccc2)ns1	u	21	15µM*	-6%	u	2
COc1ccc(-n2nnnc2SCC(=O)c2ccc3c(c2)OCCO3)c(OC)c1	-1%	9	9.2µM*	2%	i	2
Cc1ccn(-c2ccc([N+](=O)[O-])cc2)n1	-183%[0.0737 µM]	4	i	21µM*	i	23
CCCNC(=O)Cn1nc(C(F)(F)F)cc1C	-1%	-2	i	1%	i	-4
SMILES	MCF10A rerep	KCNH2 3.1 block	KB-V1 MDR tox	SW480 rereplic	KB-3-1 tox	KCNH2 WT inh
COc1ccc(N2CCN(Cc3nc4c(c(=O)n(C)c(=O)n4C)n3C(C)C)CC2)cc1	x	x	i	x	16µM*	x
COc1ccc(OC)c(NC(=O)C(C)N2c3cccc4cccc(c34)S2(=O)=O)c1 (configuration not stated)	1%	18	i	u	i	-3
Cc1cc(OCCCN2CCC(C(O)(c3ccccc3)c3ccccc3)CC2)ccc1Br	x	x	21µM*	x	u	x
CCOc1ccc(C(=O)CCC(=O)N2CCN(c3ccc(O)cc3)CC2)cc1	14%	15	i	u	i	-2
Cc1nn(-c2cc(N3CCCCC3)ccc2N)c(=O)c2ccccc12	-1%	-4	i	0%	i	2
O=C1OCCN1C(=O)[C@H]1[C@H](c2ccc(F)cc2)C(c2cccc(Cl)c2)=NN1c1ccc(Br)cc1	u	5	i	1.3µM*	u	3
COc1ccc(Cn2ccc3nc(C)c(C(=O)NCc4ccc(C)cc4)cc3c2=O)cc1	x	x	i	x	5.2µM*	x
O=C(Nc1cccc(NC(=O)c2ccco2)c1)c1ccc2c(c1)OCCO2	-7%	x	i	-9%	i	17
Cc1ccc2c(C(=O)CNc3nncs3)c(C)[nH]c2c1	13%	9	i	-3%	i	1
COc1cc(NC(=O)c2sc3ncn(CC(=O)N4CCC(C)CC4)c(=O)c3c2C)cc(OC)c1OC	14%	2	u	36%	u	4
CCN(CC)c1cc(C)c(/C=C/c2ccnc3ccccc23)cc1C	x	x	u	x	12µM*	x
O=C(CN1C(=O)/C(=C/c2ccccc2)SC1=S)N1CCN(CCc2ccccn2)CC1	5.8µM*	-22	i	u	i	13
CCn1cc([N+](=O)[O-])c(C(=O)Nc2nc(-c3ccc(C)c(C)c3)c(C)s2)n1	8.2µM*	-29	i	u	i	1
CC(=O)N1N=C(c2ccco2)CC1c1ccco1 (configuration not stated)	1%	0	i	-2%	i	3
CN(C/C=C/c1ccccc1[N+](=O)[O-])Cc1ccccc1	1%	u	i	-18%	i	-10
COc1ccccc1N1CCN(Cc2ccc(C(=O)O)cc2)CC1	10%	-37	u	-6%	i	4

Source: PubChem BioAssay
